# Results filed as inconclusive are left out. Activity calls are given as the source filed them. How the source made its calls, unless noted: active means hit-call score of the fitted dose curve at least 0.9, where 1 is the maximum; inactive means score below 0.9.
# Columns and labels:
# [1] = CCTE_Shafer_MEA_dev_firing_rate_mean: CCTE's Neural Network Formation Assay for Mean Firing Rate, Shafer Lab (AID 2284031);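 on AC50: curve fitted for loss of firing so AC50 reflects decreased mean firing rate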
# Method in brief: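 Rat primary cortical neurons were seeded on multielectrode arrays and treated from plating through day 12, with redosing at each feed. Spontaneous spiking was recorded four times; mean firing rate AUC was fitted downward against DMSO.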
# [2] = CCTE_Shafer_MEA_dev_per_burst_spike_percent: CCTE's Neural Network Formation Assay for Percent of Spikes in a Burst, Shafer Lab (AID 2284032);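 on AC50: fitted as a decrease in burst spike percentage below DMSO baseline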
# Method in brief: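 Rat primary cortical neurons on 16-electrode MEA wells, dosed from plating day 0 for 12 days with renewal on DIV 5 and 9; spikes-in-bursts percentage averaged over bursting electrodes, collapsed as AUC across days 5, 7, 9, 12; loss direction versus DMSO.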
# [3] = CCTE_Shafer_MEA_dev_active_electrodes_number: CCTE's Neural Network Formation Assay for Number of Active Electrodes, Shafer Lab (AID 2284040; active means hit-call score of the fitted dose curve at least 0.9, where 1 is the maximum;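 on AC50: potency for loss of active electrodes versus DMSO so lower counts are hits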)
# Method in brief: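 Primary rat cortical neurons on 16-electrode MEA wells, exposed from day 0 through day 12 with compound renewed at DIV 5 and 9 feeds. Active electrodes (mean firing ≥5 spikes/min) counted at DIV 5, 7, 9, 12; trapezoidal AUC across days, loss-of-signal versus DMSO.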
# [4] = CCTE_Shafer_MEA_dev_burst_rate: CCTE's Neural Network Formation Assay for Burst Rate, Shafer Lab (AID 2284042);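 on AC50: potency for loss of burst rate below DMSO control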
# Method in brief: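 Exposure ran continuously over 12 days of network development in rat cortical cultures, with compound refreshed during full media changes on DIV 5 and 9. Single-electrode bursts per recording time, well-mean over active electrodes, trapezoidal AUC across days 5–12, fitted downward relative to DMSO.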
# [5] = CCTE_Shafer_MEA_dev_bursting_electrodes_number: CCTE's Neural Network Formation Assay for Number of Bursting Electrodes, Shafer Lab (AID 2284043; active means hit-call score of the fitted dose curve at least 0.9, where 1 is the maximum;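 on AC50: potency is for loss of bursting electrodes relative to DMSO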)
# Method in brief: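 Primary rat cortical neurons were cultured on PEI-coated 48-well MEA plates (16 electrodes/well) and exposed from plating through day 12, with compound renewed at feeds on DIV 5 and 9. Electrodes bursting ≥1 per 2 min were counted on DIV 5, 7, 9, 12; trapezoidal AUC taken.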
# [6] = CCTE_Shafer_MEA_dev_per_burst_interspike_interval: CCTE's Neural Network Formation Assay for Burst Interspike Interval, Shafer Lab (AID 2284044);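 further: mean spike spacing inside bursts as AUC over recordings on days 5 7 9 12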;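 on AC50: potency for a decrease of within-burst interspike interval below DMSO level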
# Method in brief: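 Primary rat cortical neurons on 48-well MEA plates, exposed from day 0 through day 12, treatment renewed at DIV 5 and 9. Within-burst interspike interval recorded days 5, 7, 9, 12, well-averaged, summarised as AUC; negative fit versus DMSO.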
# [7] = CCTE_Shafer_MEA_dev_burst_duration_mean: CCTE's Neural Network Formation Assay for Mean Burst Duration, Shafer Lab (AID 2284045);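 on AC50: curve fitted for loss meaning shorter burst duration than DMSO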
# Method in brief: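 Primary rat cortical neurons on PEI-coated 16-electrode MEA wells, exposed from plating through day 12 with compound renewed at DIV 5 and 9; spontaneous activity recorded days 5, 7, 9, 12. Well-mean burst duration collapsed as trapezoidal AUC, fitted for loss versus DMSO.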
# [8] = CCTE_Shafer_MEA_dev_interburst_interval_mean: CCTE's Neural Network Formation Assay for Mean Interburst Interval, Shafer Lab (AID 2284046);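 further: well-mean interburst interval of bursting electrodes as AUC over four recording days; curve fitted for decrease in interburst interval relative to DMSO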
# Method in brief: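 Primary rat cortical neurons on PEI-coated 48-well MEA plates (laminin added with cells at plating) (16 electrodes/well), exposed from plating day 0 with renewal at DIV 5 and 9. Mean inter-burst interval averaged over bursting electrodes, AUC across days 5, 7, 9, 12; DMSO baseline.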
# [9] = CCTE_Shafer_MEA_dev_inter_network_spike_interval_mean: CCTE's Neural Network Formation Assay for Mean Inter-network Spike Interval, Shafer Lab (AID 2284047)
# Method in brief: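 Mean time between consecutive network-spike peaks, recorded extracellularly (adaptive spike detection) on DIV 5, 7, 9 and 12, summarized as trapezoidal AUC. Rat cortical cultures on MEAs dosed continuously days 0–12, re-dosed at feeds; loss-of-signal fit relative to DMSO.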
# [10] = CCTE_Shafer_MEA_dev_network_spike_number: CCTE's Neural Network Formation Assay for Number of Network Spikes, Shafer Lab (AID 2284048);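 further: synchronized bursts across electrodes counted on days 5 7 9 12 and integrated as AUC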
# Method in brief: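 Primary rat cortical neurons were seeded at 1.5 x 10^5 cells/well on PEI-coated 16-electrode MEA wells with laminin, exposed from plating day 0, compound renewed at DIV 5 and 9. Network spikes were recorded on days 5, 7, 9, 12 and summarized as trapezoidal AUC versus DMSO.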
# [11] = CCTE_Shafer_MEA_dev_network_spike_peak: CCTE's Neural Network Formation Assay for Mean Number of Electrodes in Network Spike, Shafer Lab (AID 2284049);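 on AC50: fitted for loss of signal meaning fewer electrodes in network spikes than DMSO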
# Method in brief: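 Continuous 12-day exposure of rat cortical cultures, starting at plating, on MEA plates. Endpoint: electrodes participating in network-spike peaks, AUC across DIV 5–12, DMSO as negative control.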
# [12] = CCTE_Shafer_MEA_dev_spike_duration_mean: CCTE's Neural Network Formation Assay for Mean Spike Duration, Shafer Lab (AID 2284051);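 further: mean network spike duration pooled as area under curve over DIV 5 to 12 recordings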;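 on AC50: potency for a decrease in mean network spike duration versus DMSO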
# Method in brief: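 Spontaneous activity was recorded on days 5, 7, 9 and 12 from rat cortical cultures grown on microelectrode arrays and dosed continuously from day 0, with media and compound renewed after the DIV 5 and 9 recordings. Network-spike duration was collapsed by area under the curve.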
# [13] = CCTE_Shafer_MEA_dev_network_spike_duration_std: CCTE's Neural Network Formation Assay for Standard Deviation of Network Spike Duration, Shafer Lab (AID 2284052);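 further: hits are decreases in network spike duration SD versus DMSO vehicle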
# Method in brief: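 Network spike duration variability was collapsed across recordings on days 5, 7, 9 and 12 by trapezoidal area-under-curve and fitted downward against DMSO. Cultures were rat cortical neurons on PEI-coated MEA plates, dosed continuously from plating, refed with compound DIV 5/9.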
# [14] = CCTE_Shafer_MEA_dev_per_network_spike_spike_number_mean: CCTE's Neural Network Formation Assay for Mean Number of Spikes in a Network Spike, Shafer Lab (AID 2284053);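 on AC50: fitted as decrease in spikes per network spike relative to DMSO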
# Method in brief: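 Mean spike count within each network spike, taken in a 0.05 s window at its peak, was recorded on days 5, 7, 9 and 12 and integrated as trapezoidal area under the curve. Rat cortical cultures on MEA plates received continuous compound from day 0, refreshed at medium changes on DIV 5 and 9.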
# [15] = CCTE_Shafer_MEA_dev_per_network_spike_spike_percent: CCTE's Neural Network Formation Assay for Percent of Spikes in a Network Spike, Shafer Lab (AID 2284054)
# Method in brief: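 Primary rat cortical neurons on 16-electrode MEA wells (PEI-coated, laminin at plating), exposed from day 0 with renewal at DIV 5 and 9; spikes within 0.05 s of network-spike peaks over total spikes, AUC across days 5, 7, 9, 12.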
# [16] = CCTE_Deisenroth_AIME_384WELL_CTox_Active: Cytotoxicity Assessment (CTOX) in CCTE's 384-well Estrogen Receptor Transactivation Assay with AIME metabolic competence (metabolism positive), Deisenroth Lab (AID 2284037; active means hit-call score of the fitted dose curve at least 0.9, where 1 is the maximum;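 further: chemicals first conditioned 2 h by alginate-bound induced rat liver S9 before cells; activity means signal loss indicating cell death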)
# Method in brief: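 VM7Luc4E2 breast cells received medium pre-incubated 2 h with chemical over alginate microspheres holding induced male Sprague Dawley rat liver S9; viability read 24 h later by protease-substrate fluorescence. Loss of signal, bidirectional fit, 0.002–200 uM.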
# [17] = biological target: Estrogen receptor (Homo sapiens) (UniProt P03372); assay: CCTE_Deisenroth_AIME_384WELL_LUC_Inactive: CCTE's 384-well Estrogen Receptor Transactivation Assay without AIME metabolic competence (ERTA luciferase; metabolism negative), Deisenroth Lab (AID 2284038; active means hit-call score of the fitted dose curve at least 0.9, where 1 is the maximum;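 further: hits raise estrogen receptor luciferase signal so potencies reflect agonists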)
# Method in brief: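 Metabolism-negative mode: chemicals (10-point, 0.002–200 uM) held 2 h with alginate-water microspheres, then conditioned medium applied to VM7Luc4E2 cells for 24 h. Luciferase induction referenced to 17beta-estradiol.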
# [18] = CCTE_Deisenroth_AIME_384WELL_CTox_Inactive: Cytotoxicity Assessment (CTOX) in CCTE's 384-well Estrogen Receptor Transactivation Assay without AIME metabolic competence (metabolism negative), Deisenroth Lab (AID 2284039; active means hit-call score of the fitted dose curve at least 0.9, where 1 is the maximum;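 further: cell viability via live-cell protease substrate cleaved to fluorescent probe; cells exposed 24 h to medium preincubated 2 h with alginate-water beads without S9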)
# Method in brief: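 Fluorescent protease-substrate viability readout after 24 h exposure of VM7Luc4E2 cells to conditioned medium. Chemicals (0.002–200 uM) first sat 2 h over alginate-water beads, no S9. Data fitted bidirectionally, loss of signal meaning viability loss.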
# [19] = biological target: Estrogen receptor (Homo sapiens) (UniProt P03372); assay: CCTE_Deisenroth_AIME_384WELL_LUC_Shift: CCTE's 384-well Estrogen Receptor Transactivation Assay with AIME metabolic competence data shift (ERTA luciferase; difference in metabolism positive and negative), Deisenroth Lab (AID 2284041);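 further: shift is response with S9 minus without S9 so positive means metabolism raised ER signal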
# Method in brief: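 Here, parent compounds undergo 2 h phase I metabolism by PB/BNF-induced rat S9 before 24 h transactivation in VM7Luc4E2 cells; the curve models S9-positive minus S9-negative response over a 10-point series.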
# Sequence of Estrogen receptor (Homo sapiens) (P03372 whole entry, looked up): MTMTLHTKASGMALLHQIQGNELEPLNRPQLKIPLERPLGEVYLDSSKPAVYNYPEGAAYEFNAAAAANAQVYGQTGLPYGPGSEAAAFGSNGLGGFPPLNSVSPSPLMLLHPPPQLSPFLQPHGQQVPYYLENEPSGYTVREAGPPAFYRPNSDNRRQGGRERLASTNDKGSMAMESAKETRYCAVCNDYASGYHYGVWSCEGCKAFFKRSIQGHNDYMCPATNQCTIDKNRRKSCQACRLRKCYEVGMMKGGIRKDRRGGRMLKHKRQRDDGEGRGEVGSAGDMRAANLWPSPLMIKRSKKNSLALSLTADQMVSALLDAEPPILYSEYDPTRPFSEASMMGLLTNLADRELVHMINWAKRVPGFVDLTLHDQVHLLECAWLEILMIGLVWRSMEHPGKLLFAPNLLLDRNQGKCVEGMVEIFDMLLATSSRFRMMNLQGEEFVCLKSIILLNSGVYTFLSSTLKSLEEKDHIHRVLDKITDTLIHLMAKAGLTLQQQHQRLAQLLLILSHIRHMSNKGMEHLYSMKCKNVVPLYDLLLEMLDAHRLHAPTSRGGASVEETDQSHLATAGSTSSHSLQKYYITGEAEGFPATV
structure (smiles),measurement,setting,value
O=C1NC(=O)C(c2ccccc2)(c2ccccc2)N1,outcome,[1],inactive
same,outcome,[2],inactive
same,outcome,[3],inactive
same,outcome,[4],inactive
same,outcome,[5],inactive
same,outcome,[6],inactive
same,outcome,[7],inactive
same,outcome,[8],inactive
same,outcome,[9],inactive
same,outcome,[10],inactive
same,outcome,[11],inactive
same,outcome,[12],inactive
same,outcome,[13],inactive
same,outcome,[14],inactive
same,outcome,[15],inactive
Cc1ccc(C(C)(C)C)c(O)c1,outcome,[16],inactive
same,outcome,[17],inactive
same,outcome,[18],inactive
same,outcome,[19],inactive
COC(=O)CCCC(=O)OC,outcome,[16],inactive
c1ccc2occc2c1,outcome,[16],inactive
same,outcome,[17],inactive
same,outcome,[18],inactive
same,outcome,[19],inactive
O=C(O)CN(CC(=O)O)CC(=O)O,outcome,[16],inactive
same,AC50,[17],28.8 µM (active)
same,AC50,[19],233 µM (active)
CC(C)(O)c1ccc(CNC(=O)c2cccnc2Oc2ccc(F)cc2)cc1,outcome,[16],inactive
CSc1ccc(Oc2ccc(S(N)(=O)=O)cc2CN(C)C)cc1C,outcome,[16],inactive
same,outcome,[17],inactive
same,outcome,[18],inactive
same,outcome,[19],inactive
COC(=O)[C@H]1[C@H]2C[C@@H]3c4[nH]c5cc(OC)ccc5c4CCN3C[C@H]2C[C@@H](OC(=O)c2cc(OC)c(OC)c(OC)c2)[C@@H]1OC,AC50,[1],2.8 µM (active)
same,AC50,[2],5.76 µM (active)
same,AC50,[3],5.24 µM (active)
same,AC50,[4],5.23 µM (active)
same,AC50,[5],3.34 µM (active)
same,AC50,[6],3.76 µM (active)
same,AC50,[7],2.43 µM (active)
same,AC50,[8],3.27 µM (active)
same,outcome,[9],inactive
same,AC50,[11],5.07 µM (active)
same,AC50,[12],2.71 µM (active)
same,AC50,[13],2.18 µM (active)
same,AC50,[14],4.8 µM (active)
same,AC50,[15],15.3 µM (active)
C/C=C/C=C/C(=O)O,outcome,[16],inactive
same,outcome,[18],inactive
O=C(O)c1[nH]n(-c2ccc(S(=O)(=O)O)cc2)c(=O)c1N=Nc1ccc(S(=O)(=O)O)cc1,AC50,[16],100 µM (active)
same,outcome,[17],inactive
same,AC50,[18],100 µM (active)
same,outcome,[19],inactive
OCC(O)CO,outcome,[1],inactive
same,outcome,[2],inactive
same,outcome,[3],inactive
same,outcome,[4],inactive
same,outcome,[5],inactive
same,outcome,[6],inactive
same,outcome,[7],inactive
same,outcome,[8],inactive
same,outcome,[9],inactive
same,outcome,[10],inactive
same,outcome,[11],inactive
same,outcome,[12],inactive
same,outcome,[13],inactive
same,outcome,[14],inactive
same,outcome,[15],inactive

# From PubChem BioAssay (EPA / NIEHS)
